In PubChem BioAssay:
Entries with a potency or affinity are not part of this list. Inconclusive results are not listed. The source made the active and inactive calls.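 The calls were made as follows: active = falling signal with fitted half-maximal potency no higher than twice the top valid tested dose; inconclusive = poor fit quality, or flat fit spanning -70% to -30%; inactive = potency over limit, rising signal, or flat fit inside 30%.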

test: fungal growth arrest, C. neoformans – Alamar Blue, cherry-picks, dose response (AID 686998); conditions: Cryptococcus neoformans growth, 24 h; series mostly up to 35 µM

outcome, inactive:
CO[C@H]1CC[C@H]2CCOc3c(C#N)cccc3C(=O)N(C)C[C@@H](C)C(=O)N(C)C[C@H]1O2, C[C@@H]1CN([C@H](C)CO)C(=O)c2c(c3ccccc3n2C)-c2ccccc2CO[C@H]1CN(C)S(=O)(=O)c1ccc(Cl)cc1, CO[C@H]1CN(C)C(=O)c2cc(NS(=O)(=O)CC(F)(F)F)ccc2OC[C@@H](C)N(Cc2cccnc2)C[C@@H]1C, CC(C)C#Cc1ccc2c(c1)O[C@H](CN(C)C(=O)Cc1ccccn1)[C@H](C)CN([C@H](C)CO)S2(=O)=O, C[C@@H]1CN([C@@H](C)CO)C(=O)c2cc(NC(=O)Nc3cccc4ccccc34)ccc2O[C@@H]1CN(C)C(=O)Nc1ccccc1, O=C1CCC(C(=O)Nc2cccc(C(F)(F)F)c2)N1 (centres undefined), O=C(Nc1ccccc1)N1CCCCN2[C@H](CO)[C@@H](c3ccc(C#CC4CC4)cc3)[C@@H]2C1, CC(C)NC(=O)Nc1cccc2c1O[C@H](CN(C)C)[C@H](C)CN([C@@H](C)CO)C2=O, COc1ccc(NC(=O)Nc2ccc3c(c2)C(=O)N([C@H](C)CO)C[C@H](C)[C@H](CN(C)C(=O)Cc2ccccc2)OCCCC[C@H](C)O3)cc1, COc1ccc(CN(C)C[C@@H]2Oc3ccc(NC(=O)Nc4ccc(F)cc4)cc3CC(=O)N([C@H](C)CO)C[C@H]2C)cc1, C[C@@H]1CN([C@@H](C)CO)C(=O)CCCn2nncc2CO[C@@H]1CN(C)Cc1cccc(C(F)(F)F)c1, C[C@@H]1CN([C@@H](C)CO)S(=O)(=O)c2ccc(C#CC3CC3)cc2O[C@H]1CN(C)CC1CCOCC1, C[C@@H]1CN([C@@H](C)CO)S(=O)(=O)c2ccc(C#Cc3ccc(F)cc3)cc2O[C@H]1CN(C)C(=O)NC1CCCC1, COc1ccccc1CN1CC[C@H]2[C@H](CO)Nc3ccc(C#Cc4ccccc4)cc3[C@H]21, C[C@H]1CN([C@@H](C)CO)C(=O)Cc2cc(NC(=O)Nc3ccccc3)ccc2O[C@H]1CN(C)C(=O)Nc1ccc2c(c1)OCO2, C[C@H](NC(=O)C[C@@H]1C=C[C@H](NC(=O)CN2CCOCC2)[C@@H](CO)O1)c1ccccc1, O=C(Nc1ccc(Cl)c([N+](=O)[O-])c1)c1ccco1, CC(=O)N1[C@@H](CO)[C@H](c2ccc(-c3ccccc3)cc2)[C@@H]1CNC(=O)C1CC1, CC(C)NC(=O)Nc1ccc2c(c1)CC(=O)N([C@@H](C)CO)C[C@@H](C)[C@@H](CN(C)Cc1ccc(Oc3ccccc3)cc1)O2, O=C(C[C@H]1CC[C@H]2[C@@H](COC[C@H](O)CN2Cc2cccc(Cl)c2)O1)Nc1nccs1, Cc1cc(C)c(NC(=O)C2CCCCN2C)c(C)c1 (centres undefined), N#Cc1ccc(-c2ccc3c(c2)[C@H]2[C@H](CCN2C(=O)Cc2ccccc2)[C@@H](CO)N3)cc1, CCCNC(=O)N(C)C[C@@H]1Oc2ncc(C#CCc3ccccc3)cc2C(=O)N([C@@H](C)CO)C[C@@H]1C, CC=Cc1ccc2n(c1=O)C[C@@H]1[C@@H](CO)[C@H](C(=O)N3CCCCC3)N(Cc3ccccc3)[C@H]21 (mixture of isomers), CNC[C@H]1OCCCC[C@H](C)Oc2ccc(NC(=O)CCCN(C)C)cc2C(=O)N([C@H](C)CO)C[C@@H]1C, COc1ccc(-c2cnc3c(c2)C(=O)N([C@H](C)CO)C[C@H](C)[C@H](CN(C)Cc2ccc(F)cc2)O3)cc1, O=C(NC[C@@H]1[C@H](c2ccccc2)[C@@H](CO)N1C(=O)Cc1cccnc1)C1CCC1, Cc1noc(C)c1NC(=O)Nc1ccc2c(c1)C(=O)N(C)[C@@H]1CC[C@H](CC(=O)N[C@H]3CCN(Cc4ccccc4)C3)O[C@@H]1CO2, CC(C)NC(=O)N[C@H]1CC[C@@H](CCNC(=O)C2CC2)O[C@@H]1CO, C[C@@H]1CCCCO[C@H](CN(C)C(=O)Nc2ccc(F)cc2)[C@H](C)CN([C@@H](C)CO)C(=O)c2cc(NS(=O)(=O)c3ccc(Cl)cc3)ccc2O1, C[C@H]1CN([C@@H](C)CO)C(=O)Cc2cc(NC(=O)CCCCCC(=O)Nc3ccccc3N)ccc2O[C@H]1CN(C)Cc1ccc2c(c1)OCO2, CN1CCc2c(sc(N)c2C(=O)c2ccc(Cl)cc2)C1, CC(C)(C)c1ccc(OCC(=O)NC(c2ccccc2)c2ccccc2)cc1, C[C@H]1CCCCO[C@H](CN(C)S(=O)(=O)c2ccc(Cl)cc2)[C@@H](C)CN([C@@H](C)CO)C(=O)c2cc(NS(=O)(=O)c3cccs3)ccc2O1, C[C@H](CO)N1C[C@H](C)[C@@H](CN(C)C(=O)Nc2cccc3ccccc23)Oc2c(cccc2N(C)C)C1=O, CC(C)NC(=O)Nc1ccc2c(c1)CC(=O)N([C@H](C)CO)C[C@H](C)[C@H](CN(C)S(=O)(=O)c1ccc(Cl)cc1)O2, C[C@@H]1CCCCO[C@H](CN(C)Cc2ccncc2)[C@@H](C)CN([C@@H](C)CO)C(=O)c2cc(NC(=O)Nc3ccccc3)ccc2O1, C[C@@H](NC(=O)C[C@@H]1CC[C@@H]2[C@H](COC[C@H](O)CN2Cc2cc(F)ccc2F)O1)c1ccccc1, CC1CCCCN1C(=O)CSc1nc(C2CC2)nc2c1cnn2-c1ccccc1 (centres undefined)
